Screening data deposited in PubChem by National Center for Advancing Translational Sciences (NCATS).
nsP2pro inh – blocks chikungunya virus nsP2 protease peptide cleavage; Q8JUX6; FRET peptide cleavage, nsP2pro, fluorescence 1 h; Potency, µM (doses to about 24.9 µM), most hits filed as inhibitors; hit rate 1.1% among 31,000; further: nearly all actives have a fitted effect of over 60% in size
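Recombinant nsP2pro (150 nM) was preincubated with compound 15 min at room temperature in 10 mM Tris-HCl pH 8.0, 0.01% Tween 20. Peptide 2 FRET substrate (2.5 uM) was then added and fluorescence read after 1 h. Seven-point series, up to 25 uM.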
CHIKV nsP2 cell – inhibits CHIKV nsP2 protease in cells; cell-based CHIKV nsP2 protease reporter assay; Potency, µM (doses to about 51.1 µM), hits mostly inhibitors; hit rate 10% among 450; shares compounds with nsP2pro inh; further: nearly all actives have a fitted effect of over 70% in size
CHIKV NSP2 FL – inhibits full-length CHIKV NSP2 enzyme; shares compounds with nsP2pro inh; hit rate 39% among 410; Full-length CHIKV NSP2 protease enzymatic counterscreen; Potency, µM (top dose mostly 50.7 µM), hits mostly inhibitors; further: nearly all actives have a fitted effect of over 65% in size
Furin counter – inhibits human furin in a CHIKV nsP2 protease selectivity counterscreen. shares compounds with nsP2pro inh. Recombinant human furin enzymatic counterscreen, fluorogenic substrate. Potency, µM (highest dose often 50.6 µM), most hits filed as inhibitors. hit rate 6% among 410
nsP2 NS23 pep – selectivity test for CHIKV nsP2 protease inhibitors: endogenous NS2/3 peptide. shares compounds with nsP2pro inh. Purified CHIKV nsP2 protease, endogenous NS2/3 peptide cleavage. Potency, µM (highest dose often 51 µM), most hits filed as inhibitors. hit rate 34% among 410; further: nearly all actives have a fitted effect of over 55% in size
Papain counter – inhibits papain in a CHIKV nsP2 protease selectivity counterscreen; shares compounds with nsP2pro inh; purified papain protease activity, enzymatic inhibition; Potency, µM (highest dose often 51 µM), most hits filed as inhibitors; hit rate 5% among 410; AID 1964104
nsP2pro confirm – CHIKV nsP2 protease inhibition, confirmatory qHTS; shares compounds with nsP2pro inh; CHIKV nsP2 protease enzymatic activity, qHTS; Potency, µM (highest dose often 25.5 µM), most hits filed as inhibitors; hit rate 43% among 410; further: nearly all actives have a fitted effect of over 75% in size
HCV NS3 counter – HCV NS3/4A protease inhibition, counterscreen; shares compounds with nsP2pro inh; HCV NS3/4A protease biochemical counterscreen; Potency, µM (doses to about 50.9 µM), actives largely listed as inhibitors; hit rate 20% among 410; AID 1964106; further: nearly all actives have a fitted effect of over 55% in size
Hits are given with their value; n = inactive; u = inconclusive; ! = a repeat was not active. The entries come from a sample that favours hits as a whole. The call rests on the fitted dose curve.

SMILES	nsP2pro inh	others
O=C(c1ccc2c(c1)OCCO2)N1CCC(Cn2cc(CCO)nn2)CC1	n
CN(CCN1CCC(OC(=O)Nc2ccccc2-c2ccccc2)CC1)C(=O)c1ccc(CN2CCC(C(N)=O)CC2)cc1	n
O=[N+]([O-])c1ccc(S(=O)(=O)N2CCN(c3ccnc4cc(Cl)ccc34)CC2)c([N+](=O)[O-])c1	u	CHIKV nsP2 cell=5.62µM;CHIKV NSP2 FL=u;Furin counter=n;nsP2 NS23 pep=4.11µM;Papain counter=n;nsP2pro confirm=u;HCV NS3 counter=n
CC(C)(C)OC(=O)N1CCC(c2ccc(NCc3ccc(-c4ccc(C#N)cc4)o3)cc2)CC1	n
Cc1ccc(S(=O)(=O)c2ncccc2[N+](=O)[O-])cc1	u	CHIKV nsP2 cell=3.66µM;CHIKV NSP2 FL=u;Furin counter=n;nsP2 NS23 pep=9.19µM;Papain counter=n;nsP2pro confirm=7.98µM;HCV NS3 counter=n
COc1cccc2c1C(=O)c1c(O)c3c(c(O)c1C2=O)C[C@@](O)(C(=O)CO)C[C@@H]3O[C@H]1C[C@H](N)[C@H](OC2CCCCO2)[C@H](C)O1 (stereo partly drawn)	n
COc1ccc(CNC(=O)C[C@@H]2O[C@H](CNC(=O)NC(C)C)[C@@H](O)[C@H]2O)cc1	n
Cc1nn(-c2ccccn2)c(C)c1[C@@H]1C=C[C@@H](NC(=O)CCC(=O)O)C1	n
Cc1ccc(S(=O)(=O)Nc2cnccc2C(=O)Nc2nc(-c3nc4ccccc4s3)cs2)cc1	n
Cc1cccc(-n2cnc3cc(C(=O)N4CCC(C(F)(F)F)CC4)ccc32)c1	n
O=C(Nc1nnc(-c2ccncc2)s1)Nc1ccc(Cl)c2ccccc12	n
C[n+]1c2cc(N)ccc2cc2ccc(N)cc21 (tested in a mixture with another compound)	u	CHIKV nsP2 cell=u;CHIKV NSP2 FL=n;Furin counter=u;nsP2 NS23 pep=u;Papain counter=u;nsP2pro confirm=n;HCV NS3 counter=n
CCN(CC)CCCNc1sc(S(=O)(=O)c2ccccc2)nc1S(=O)(=O)c1ccc(Cl)cc1	n
CNc1nc(NCc2ccc(NS(C)(=O)=O)cc2Cl)cc(-c2ccccn2)n1	n
CCCCNC(=O)CN1CCN(c2ccc(NC(=O)c3ccc(OC)cc3)cc2C(=O)O)CC1	4.47µM	CHIKV nsP2 cell=u;CHIKV NSP2 FL=4.11µM;Furin counter=u;nsP2 NS23 pep=7.3µM;Papain counter=n;nsP2pro confirm=6.34µM;HCV NS3 counter=1.83µM
O=C(Nc1ccc(Cl)c(Cl)c1)Nc1ncc(-c2ccncc2)s1	n
Cc1cccc(-n2cnc3cc(C(=O)N4CCC(Br)CC4)ccc32)c1	n
O=C(NC1CCCC1)c1cc(-c2cccc(C(F)(F)F)c2)c2cccn2n1	n
CC(C)C1=NOC2(CCN(C(=O)c3ccccc3F)CC2)C1	n
Cc1oc(-c2ccccc2)nc1CCOc1ccc(CC2C(=O)NOC2=O)cc1 (stereo not drawn)	n
CCOc1cccc(C(=O)Nc2ccc(S(=O)(=O)N(Cc3ccccc3)c3ccccc3)cc2)c1	n
Cc1c(-c2cnccn2)ssc1=S	4.95µM!	CHIKV nsP2 cell=u;CHIKV NSP2 FL=13µM;Furin counter=n;nsP2 NS23 pep=9.19µM;Papain counter=n;nsP2pro confirm=4µM;HCV NS3 counter=n
c1ccc(-c2nc(C3CCOCC3)no2)c(OC2CCN(C3CCCC3)C2)c1 (stereo not drawn)	n
COC(=O)[C@@H](O)[C@H]1[C@@]2(C)CC3(O)[C@@H](C(=O)[C@H]2O)[C@]24O[C@]25CC(=O)O[C@@H](c2ccoc2)[C@]5(C)CCC4[C@]13C (stereo partly drawn)	n
CCCc1nnc(-c2cnn(C)c2N)n1CCCn1ccnc1	n
SMILES	nsP2pro inh	others
C[C@@H]1CC[C@]2(C)C3(C)CC[C@@]2(OC3=O)[C@@]12C[C@H](c1ccoc1)OC2=O	2.4µM	CHIKV nsP2 cell=n;CHIKV NSP2 FL=7.2µM;Furin counter=n;nsP2 NS23 pep=u;Papain counter=n;nsP2pro confirm=2.2µM;HCV NS3 counter=1.8µM
O=C(/C=C/c1ccco1)Nc1ccc(F)cc1	6.3µM	CHIKV nsP2 cell=n
C(#Cc1nc2ncccc2nc1OCCN1CCCC1)c1ccccc1	7µM	CHIKV nsP2 cell=u;CHIKV NSP2 FL=18.3µM;Furin counter=23.1µM;nsP2 NS23 pep=16.3µM;Papain counter=n;nsP2pro confirm=7.98µM;HCV NS3 counter=n
O=C1C(=Cc2cccnc2)C(=O)c2ccccc21	u	CHIKV nsP2 cell=n;CHIKV NSP2 FL=u;Furin counter=n;nsP2 NS23 pep=18µM;Papain counter=n;nsP2pro confirm=5µM;HCV NS3 counter=u
S=C(NC1CCCCC1)N[C@H]1CO[C@H]2[C@@H]1OC[C@@H]2n1nnnc1Oc1ccc(-n2ccnc2)cc1	n
CC(C)[C@@H]1NC(=O)[C@@H](C(C)C)OC(=O)[C@H](C(C)C)NC(=O)[C@H](C)OC(=O)[C@@H](C(C)C)NC(=O)[C@@H](C(C)C)OC(=O)[C@H](C(C)C)NC(=O)[C@H](C)OC(=O)[C@@H](C(C)C)NC(=O)[C@@H](C(C)C)OC(=O)[C@H](C(C)C)NC(=O)[C@H](C)OC1=O	n
Cn1nc(C2CCCC2)cc1[C@H]1CN2CC[C@H]1C[C@@H]2CNC(=O)c1cccs1	n
CCC(=O)OCC(=O)[C@]1(OC(=O)CC)[C@H](C)C[C@H]2[C@H]3[C@H]([C@@H](O)C[C@@]21C)[C@@]1(C)C=CC(=O)C=C1C[C@H]3Cl	n
CCCCCCCCCCCCCC(=O)O	n
CCN(CC)CCS(=O)(=O)[C@@H]1CCN2C(=O)c3coc(n3)CC(=O)C[C@H](O)/C=C(C)/C=C/CNC(=O)/C=C/[C@@H](C)[C@@H](C(C)C)OC(=O)[C@@H]12	n
CCNC(=O)N[C@@H]1C=C[C@@H](c2c(C)nn(-c3ccc(OC)cc3)c2C)C1	n
O=C(O[C@H]1[C@@H]2C[C@@H]3OC[C@@](O)([C@H]2[C@H](O[C@@H]2O[C@H](CO)[C@@H](O)[C@H](O)[C@H]2O)O3)[C@@H]1O)c1ccccc1	n
Cc1ccccc1OC1=NS(=O)(=O)c2ccccc21	n
Cc1cc(C)nc(NC(=S)N2CCN(c3ccc4ccccc4n3)CC2)c1	n
Cc1ccc(S(=O)(=O)O)cc1	n
CCCCCC/C=C\CCCCCCCC(=O)O	n
CCCCC(=O)O	n
Fc1cccc(Br)c1NC1=NCCN1	n
Cc1ccc(C(=O)N(CC2CCN(Cc3ccccc3F)CC2)CC2CCCO2)s1 (stereo not drawn)	n
CC(C)(C)c1cccc(NC(=O)Nc2nnc(-c3ccncc3)s2)c1	n
O=C(O)c1ccccc1Nc1cc(Cl)ccc1C(=O)O	n
C=C(C)C(=O)OC1[C@@H]2C(=C)C(=O)O[C@@H]2C[C@@H](C)[C@@H]2C=CC(=O)[C@@]12C (stereo partly drawn)	n
Cc1noc(-c2ccc(-c3noc(-c4ccc([N+](=O)[O-])c(C)c4)n3)cc2)n1	n
O=C(Nc1nc(-c2ccccc2)cs1)c1cccc(NS(=O)(=O)c2nccs2)c1	n
